Where “and” joins values, the source holds several entries; their conditions need not be identical. Identical values can stand only once. Records with an inconclusive call do not appear. A call without a number means that no potency is given here. Calls of active or inactive are those of the source. Unless noted, calls follow the shape of the dose curve; as a rule, active = well fitted curve in the direction sought with a large enough effect in the repeat runs; inconclusive = weak or mixed curves; inactive = no such curve, though single readings can be large; an effect the other way counts as inactive or inconclusive.
How the values were obtained:
[1] = biological target: Progesterone receptor (Homo sapiens) (UniProt P06401); assay: qHTS assay to identify small molecule antagonists of the progesterone receptor (PR) signaling pathway (AID 1346795; active = well fitted inhibition curve with a large enough effect in the signal ratio in the repeat runs, not every such curve was filed as active; the % refers to the signal ratio; also: potency is read from the fitted curve at half-maximal effect)
Outline: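 Antagonist mode: compounds tested against 1 nM (final) promegestone stimulation in HEK293T cells expressing PR-UAS-bla reporter, 16 hr at 37C, 5% CO2; beta-lactamase activity detected via B/G FRET substrate after 2 hr at room temperature.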

[2] = qHTS assay to identify small molecule antagonists of the TGF-beta/Smad signaling pathway - cell viability counter screen (AID 1346824); also: nearly all actives have a fitted effect of over 50% in size
Outline: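 SBE-bla HEK 293T cells, incubated overnight, then compound plus 0.25 ng/mL TGF-beta1 (stock added) for 5 hr at 37 C. Viability was read in the same wells by CellTiter-Glo luminescence after 30 min at room temperature.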

[3] = qHTS assay to identify small molecule agonists of the TGF-beta/Smad signaling pathway - cell viability counter screen (AID 1346829); also: top concentration of the series differs between compounds; nearly all actives have a fitted effect of over 45% in size
Outline: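 Tox21 qHTS format: SBE-bla HEK 293T cells treated with DMSO-dissolved compounds for 5 hr; CellTiter-Glo luminescence after 30 min at room temperature.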

[4] = qHTS assay to identify small molecule agonists of the TGF-beta/Smad signaling pathway (AID 1346859; active = well fitted activation curve with a large enough effect in the signal ratio in the repeat runs, not every such curve was filed as active; the % refers to the signal ratio; also: series mostly up to about 77 µM)
Outline: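 Reporter line: HEK 293T with stably integrated SBE-controlled beta-lactamase. Compound exposure lasts 5 hr at 37 C and 5% CO2; substrate loading follows for 2 hr at room temperature, with emission read at 460 and 530 nm.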

[5] = Caspase-3/7 induction in HepG2 cells by small molecules, qHTS assay (AID 1346978); also: nearly all actives have a fitted effect of over 15% in size; also: potency is read from the fitted curve at half-maximal effect
Outline: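 Wild-type HepG2 cells, 2,000/well, settled 5 hr at 37 C and 5% CO2, then compound-treated for 17 hr; caspase-3/7 activity read by luminescent Caspase-Glo 3/7 after 30 min at room temperature.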

[6] = Caspase-3/7 induction in CHO-K1 cells by small molecules, qHTS assay (AID 1346980); also: nearly all actives have a fitted effect of over 15% in size; also: potency is read from the fitted curve at half-maximal effect
Outline: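 Wild-type CHO-K1 cells exposed to compounds for 17hr at 37 C, 5% CO2. Caspase-3/7 activity then measured by Caspase-Glo 3/7 luminescence after 30min at room temperature.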

[7] = biological target: Nuclear receptor subfamily 1 group I member 2 (Homo sapiens) (UniProt O75469); assay: Human pregnane X receptor (PXR) small molecule agonists, qHTS assay (AID 1346982); also: nearly all actives have a fitted effect of over 35% in size; also: potency is read from the fitted curve at half-maximal effect
Outline: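 Cells: HepG2 stably carrying PXR-Luc. Medium held 5% charcoal-stripped FBS. Compounds in DMSO added after 5 hr plating, incubated 24 hr, then luminescence quantified with ONE-Glo.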

[8] = biological target: Nuclear receptor subfamily 1 group I member 2 (Homo sapiens) (UniProt O75469); assay: CYP3A4 induction through human pregnane X receptor (PXR) by small molecules, qHTS assay (AID 1346984); also: nearly all actives have a fitted effect of over 40% in size; also: potency is read from the fitted curve at half-maximal effect
Outline: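 Quantitative HTS in DPX-2 cells, i.e. HepG2 transfected with PXR response element and CYP3A4-promoter luciferase. Compounds in DMSO incubated 24hr at 37C; then P450-Glo CYP3A4 substrate, 3uM final, 3hr; One-Glo luminescence.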

[9] = biological target: Thyrotropin-releasing hormone receptor (Homo sapiens) (UniProt P34981); assay: qHTS assay to identify small molecule antagonists of the thyrotropin-releasing hormone receptor (TRHR) signaling pathway (AID 1346877; active = well fitted inhibition curve with a large enough effect in the repeat runs, not every such curve was filed as active; also: series mostly up to about 51 µM)
Outline: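 Antagonism is measured as suppression of the calcium response to 1 nM TRH in TRHR-HEK293 cells that have been dye-loaded for 2 h at 37 °C after overnight plating. Each compound is tested at 15 concentrations in triplicate.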

[10] = biological target: Thyrotropin-releasing hormone receptor (Homo sapiens) (UniProt P34981); assay: qHTS assay to identify small molecule agonists of the thyrotropin-releasing hormone receptor (TRHR) signaling pathway (AID 1346891; calls by dose curve;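 also: HEK293 cells expressing TRHR with calcium dye readout; series mostly up to about 58 µM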)
Outline: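 Cells: TRHR-Hek293, seeded and incubated 18 h. Dye loading: 2 h at 37 °C. Compound added from DMSO stock by pin tool. Read-out: kinetic calcium fluorescence over 3 min.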

[11] = Caspase-3/7 induction in CHO-K1 cells by small molecules, qHTS cell viability counter screen (AID 1346979); also: nearly all actives have a fitted effect of over 35% in size; also: potency is read from the fitted curve at half-maximal effect
Outline: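 Cytotoxicity counter screen run in parallel with the caspase-3/7 assay: CHO-K1 cells, 16hr compound treatment at 37C, then CellTiter-Fluor for 1hr before fluorescence reading.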

[12] = biological target: Cytochrome P450 2D6 (Homo sapiens) (UniProt P10635); assay: Cytochrome P450 Family 2 Subfamily D Member 6 (CYP2D6) small molecule antagonists: luciferase reporter qHTS assay (AID 1671196); also: series mostly up to about 120 µM; nearly all actives have a fitted effect of over 50% in size
Outline: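 Enzyme and proluciferin substrate were first combined with test chemical for 10 min at room temperature. Adding NADPH regeneration solution started a 1 h reaction, stopped with luciferin detection reagent and read by luminescence 20 min later.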

[13] = qHTS assay to identify small molecule antagonists of the progesterone receptor (PR) signaling pathway - cell viability counter screen (AID 1346798); also: nearly all actives have a fitted effect of over 50% in size; also: potency is read from the fitted curve at half-maximal effect
Outline: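 Counter screen for cytotoxicity: viability of PR-UAS-bla HEK293T cells was measured with CellTiter-Glo luminescence following 16 hr compound exposure in the presence of R5020.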

[14] = Human pregnane X receptor (PXR) small molecule agonists, qHTS cell viability counter screen (AID 1346977); also: nearly all actives have a fitted effect of over 50% in size; also: potency is read from the fitted curve at half-maximal effect
Outline: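 Cytotoxicity counter screen run in the same wells as the PXR luciferase assay, using PXR-Luc HepG2 cells in charcoal-stripped serum medium. Viability: CellTiter-Fluor fluorescence after 24hr compound treatment.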

[15] = biological target: Nuclear receptor subfamily 1 group I member 2 (Homo sapiens) (UniProt O75469); assay: Human pregnane X receptor (PXR) activation by small molecules, qHTS assay (AID 1346985); also: nearly all actives have a fitted effect of over 40% in size
Outline: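 DPX-2 cells (HepG2 co-transfected with a PXR response element and a CYP3A4-promoter luciferase construct) were seeded at 2,000 per well, rested 5 hr at 37C, then exposed to DMSO-dissolved compounds for 24 hr. Activation was read as luciferase luminescence.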

[16] = biological target: Cytochrome P450 2C19 (Homo sapiens) (UniProt P33261); assay: Cytochrome P450 Family 2 Subfamily C Member 19 (CYP2C19) small molecule antagonists: luciferase reporter qHTS assay (AID 1671197); also: nearly all actives have a fitted effect of over 65% in size; also: potency is read from the fitted curve at half-maximal effect
Outline: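 Relative luminescence units recorded 20 min after the detection reagent stopped a 1 h, 37C CYP2C19 reaction on proluciferin substrate, which was started by NADPH regeneration following 10 min room-temperature compound preincubation; ketoconazole positive control.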

[17] = qHTS assay to identify small molecule agonists of the progesterone receptor (PR) signaling pathway - cell viability counter screen (AID 1346799; calls by dose curve; also: nearly all actives have a fitted effect of over 45% in size; also: potency is read from the fitted curve at half-maximal effect)
Outline: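 Cells (PR-UAS-bla HEK293T) are plated at 3,000/well in 2% charcoal-stripped FBS medium, rested 6 hr, dosed and incubated 16 hr at 37C. CellTiter-Glo is then added and luminescence measured after 30 min at room temperature.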

[18] = Caspase-3/7 induction in HepG2 cells by small molecules, qHTS cell viability counter screen (AID 1346981); also: nearly all actives have a fitted effect of over 30% in size; also: potency is read from the fitted curve at half-maximal effect
Outline: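 Cell viability is measured as a cytotoxicity counter screen alongside the Caspase-Glo 3/7 readout in identical wells. Wild-type HepG2 cells are treated with test compounds for 16 hr at 37 C before CellTiter-Fluor addition and a 1-hr incubation.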

[19] = biological target: Progesterone receptor (Homo sapiens) (UniProt P06401); assay: qHTS assay to identify small molecule agonists of the progesterone receptor (PR) signaling pathway (AID 1346784; calls by dose curve; also: nearly all actives have a fitted effect of over 30% in size)
Outline: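 Cells (PR-UAS-bla HEK 293T, GripTite) were plated in assay medium containing 2% charcoal-stripped FBS and incubated 6 hr. Test compounds in DMSO were added for 16 hr at 37C. FRET substrate was then loaded for 2 hr at room temperature before fluorescence reading.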

Chain of Cytochrome P450 2D6 (Homo sapiens) (P10635 whole entry, looked up): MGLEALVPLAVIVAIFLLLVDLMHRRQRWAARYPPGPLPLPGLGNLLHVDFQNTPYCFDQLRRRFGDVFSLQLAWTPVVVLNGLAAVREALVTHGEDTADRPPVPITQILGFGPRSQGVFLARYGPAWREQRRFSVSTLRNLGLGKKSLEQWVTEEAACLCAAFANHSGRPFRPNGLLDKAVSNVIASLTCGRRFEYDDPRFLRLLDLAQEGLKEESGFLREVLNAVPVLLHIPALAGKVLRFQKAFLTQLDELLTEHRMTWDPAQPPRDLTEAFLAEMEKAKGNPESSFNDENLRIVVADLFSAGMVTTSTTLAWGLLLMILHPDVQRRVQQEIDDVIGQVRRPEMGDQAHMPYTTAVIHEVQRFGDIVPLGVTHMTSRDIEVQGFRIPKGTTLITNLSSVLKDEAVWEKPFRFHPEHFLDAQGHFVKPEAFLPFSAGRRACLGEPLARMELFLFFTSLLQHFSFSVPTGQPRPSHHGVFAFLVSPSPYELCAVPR
Chain of Progesterone receptor (Homo sapiens) (P06401 whole entry, looked up): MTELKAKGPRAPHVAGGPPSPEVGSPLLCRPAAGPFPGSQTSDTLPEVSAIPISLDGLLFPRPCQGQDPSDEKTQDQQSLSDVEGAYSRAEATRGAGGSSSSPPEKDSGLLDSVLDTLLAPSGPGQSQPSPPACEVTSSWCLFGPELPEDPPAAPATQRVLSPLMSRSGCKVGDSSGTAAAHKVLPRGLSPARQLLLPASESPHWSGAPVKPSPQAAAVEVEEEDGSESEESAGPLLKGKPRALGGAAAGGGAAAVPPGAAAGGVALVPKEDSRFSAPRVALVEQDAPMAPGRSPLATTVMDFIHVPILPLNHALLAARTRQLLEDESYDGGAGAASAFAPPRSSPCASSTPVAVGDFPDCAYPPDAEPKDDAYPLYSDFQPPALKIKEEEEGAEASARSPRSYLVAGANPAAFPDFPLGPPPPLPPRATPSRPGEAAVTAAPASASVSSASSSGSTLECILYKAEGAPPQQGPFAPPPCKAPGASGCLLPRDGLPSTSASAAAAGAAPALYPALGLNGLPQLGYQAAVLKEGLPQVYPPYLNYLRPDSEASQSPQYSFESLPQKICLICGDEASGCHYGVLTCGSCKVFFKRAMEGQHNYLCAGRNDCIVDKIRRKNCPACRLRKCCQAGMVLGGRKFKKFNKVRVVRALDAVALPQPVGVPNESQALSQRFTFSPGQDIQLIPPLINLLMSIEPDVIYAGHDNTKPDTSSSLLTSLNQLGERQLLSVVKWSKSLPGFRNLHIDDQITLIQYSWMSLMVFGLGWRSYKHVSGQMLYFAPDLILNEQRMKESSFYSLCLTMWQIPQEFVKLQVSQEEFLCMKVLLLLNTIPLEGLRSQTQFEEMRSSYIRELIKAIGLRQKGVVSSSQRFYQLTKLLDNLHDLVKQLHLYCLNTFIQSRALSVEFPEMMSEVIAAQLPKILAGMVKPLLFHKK
Chain of Nuclear receptor subfamily 1 group I member 2 (Homo sapiens) (O75469 whole entry, looked up): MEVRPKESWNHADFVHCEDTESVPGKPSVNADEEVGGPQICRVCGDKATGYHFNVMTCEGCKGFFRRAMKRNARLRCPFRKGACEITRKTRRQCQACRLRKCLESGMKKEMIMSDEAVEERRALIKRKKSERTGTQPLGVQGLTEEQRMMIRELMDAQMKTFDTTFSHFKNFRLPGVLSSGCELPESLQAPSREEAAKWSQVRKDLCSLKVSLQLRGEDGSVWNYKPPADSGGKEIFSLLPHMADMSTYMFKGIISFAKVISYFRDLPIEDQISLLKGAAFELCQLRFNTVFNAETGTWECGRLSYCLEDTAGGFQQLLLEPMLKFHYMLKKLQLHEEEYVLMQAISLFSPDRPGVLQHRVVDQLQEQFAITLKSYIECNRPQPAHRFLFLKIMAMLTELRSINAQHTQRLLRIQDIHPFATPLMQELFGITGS
Chain of Cytochrome P450 2C19 (Homo sapiens) (P33261 whole entry, looked up): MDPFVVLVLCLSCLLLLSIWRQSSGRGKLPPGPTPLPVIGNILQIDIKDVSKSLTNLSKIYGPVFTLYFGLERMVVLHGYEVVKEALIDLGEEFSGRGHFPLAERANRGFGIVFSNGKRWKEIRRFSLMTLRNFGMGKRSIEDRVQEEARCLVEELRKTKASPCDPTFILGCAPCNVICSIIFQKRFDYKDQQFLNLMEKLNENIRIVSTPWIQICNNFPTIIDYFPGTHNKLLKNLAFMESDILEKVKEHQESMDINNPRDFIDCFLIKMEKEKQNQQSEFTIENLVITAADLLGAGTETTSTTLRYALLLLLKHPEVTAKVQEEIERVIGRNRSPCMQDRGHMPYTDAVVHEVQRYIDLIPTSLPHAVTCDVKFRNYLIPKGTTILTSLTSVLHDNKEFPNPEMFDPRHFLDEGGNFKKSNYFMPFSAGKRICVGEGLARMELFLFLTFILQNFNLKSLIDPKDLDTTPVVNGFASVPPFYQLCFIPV
Chain of Thyrotropin-releasing hormone receptor (Homo sapiens) (P34981 whole entry, looked up): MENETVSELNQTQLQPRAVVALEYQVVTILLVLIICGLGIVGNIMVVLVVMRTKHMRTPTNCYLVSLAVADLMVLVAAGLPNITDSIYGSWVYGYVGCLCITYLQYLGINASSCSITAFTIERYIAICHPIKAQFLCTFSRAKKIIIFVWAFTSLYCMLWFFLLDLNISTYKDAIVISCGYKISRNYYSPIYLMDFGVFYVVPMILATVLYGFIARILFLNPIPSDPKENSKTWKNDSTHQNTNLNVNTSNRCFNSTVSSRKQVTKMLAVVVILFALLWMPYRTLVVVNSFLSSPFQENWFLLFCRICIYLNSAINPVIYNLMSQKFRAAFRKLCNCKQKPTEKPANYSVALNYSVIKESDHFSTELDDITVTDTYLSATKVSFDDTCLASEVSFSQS

| SMILES | Potency [1] | Potency [2] | Potency [3] | Potency [4] | Potency [5] | Potency [6] | Potency [7] | Potency [8] | Potency [9] | outcome [10] | Potency [11] | Potency [12] | Potency [13] | Potency [14] | Potency [15] | Potency [16] | Potency [17] | Potency [18] | Potency [19] |
| --- | --- | --- | --- | --- | --- | --- | --- | --- | --- | --- | --- | --- | --- | --- | --- | --- | --- | --- | --- |
| CCc1oc2ccccc2c1C(=O)c1cc(I)c(O)c(I)c1 | 21.1 µM (active) | inactive | inactive | inactive | inactive | inactive | inactive | 25.1 µM (active) |  |  |  |  |  |  |  |  |  |  |  |
| Cc1ccc(O)c(O)c1 | 42 µM (active) | inactive | inactive | inactive | inactive | inactive | 59.4 µM (active) |  | inactive | inactive | 52.9 µM (active) | inactive |  |  |  |  |  |  |  |
| CC1(C)[C@@H](O)CC[C@]2(C)[C@H]3C(=O)C=C4[C@@H]5C[C@@](C)(C(=O)O)CC[C@]5(C)CC[C@@]4(C)[C@]3(C)CC[C@@H]12 | 60.4 µM (active) | inactive | inactive |  |  | inactive | inactive | inactive | inactive |  |  | inactive | inactive | inactive | inactive |  |  |  |  |
| Oc1cc(Cl)cc(Cl)c1Cl |  |  |  | inactive |  | inactive |  |  |  |  |  |  | inactive |  |  | inactive |  |  |  |
| Cc1cc(=O)oc2cc(O)cc(O)c12 | inactive | inactive | inactive |  | inactive | inactive | 61.3 µM (active) |  | inactive | inactive |  | inactive | inactive | inactive |  |  |  |  |  |
| FC(F)(F)c1cccc(Cl)c1 |  |  |  | inactive | inactive | inactive | inactive |  |  |  | inactive | inactive |  | inactive |  | 69.7 µM (active) | inactive |  |  |
| CN(C)c1ccc(C(=C2C=CC(=[N+](C)C)C=C2)c2ccc(N(C)C)cc2)cc1 | 19.3 µM (active) |  |  |  | 19.2 µM (active) and 27.3 µM (active) and 26.6 µM (active) | 7.66 µM (active) and 6.11 µM (active) and 8.41 µM (active) | 2.42 µM (active) | inactive |  | inactive | 1.71 µM (active) and 686 nM (active) and 2.37 µM (active) |  | 24.2 µM (active) and 30.6 µM (active) and 21.1 µM (active) | 3.84 µM (active) and 2.73 µM (active) and 6.68 µM (active) | inactive | 19.9 µM (active) and 22.4 µM (active) and 21.9 µM (active) | 27.2 µM (active) and 21.1 µM (active) | 17.1 µM (active) and 9.69 µM (active) and 8.41 µM (active) |  |
| CN(C)Cc1cc(C(C)(C)C)c(O)c(C(C)(C)C)c1 |  |  |  | inactive | inactive | inactive |  |  |  |  | inactive |  |  | inactive |  | 10 µM (active) |  | inactive | inactive |
| Cc1c(C)c([N+](=O)[O-])c(C(C)(C)C)c([N+](=O)[O-])c1C |  |  | inactive | inactive |  | inactive |  |  | inactive | inactive | inactive | inactive | inactive | inactive |  | 28.3 µM (active) | inactive | inactive |  |
